Common to all, as to assay: NCI-60 one-dose screen, 48 h (100 = growth as untreated, 0 = no growth, -100 = all killed)
Holding throughout (conditions): 10 µM unless noted

The subject of assay [1] is RPMI-8226 leukemia.
Assay [2] deals with OVCAR-8 ovarian.
Assay [3] has as its system OVCAR-5 ovarian.
Assay [4] deals with OVCAR-4 ovarian.
For assay [5], the system named is SK-OV-3 ovarian.
For assay [6], the system named is IGROV1 ovarian.
In assay [7] the test system is OVCAR-3 ovarian.
For assay [8], the system named is HS 578T breast.
For assay [9], the system named is NCI/ADR-RES ovarian.
Assay [10] deals with T-47D breast.
Assay [11] has as its system BT-549 breast.
Assay [12] relates to MDA-MB-435 melanoma.
For assay [13], the system named is SW-620 colon.
Assay [14] has as its system MCF7 breast.
Assay [15] has as its system HCT-116 colon.
The test system of assay [16] is HCC-2998 colon.
Assay [17] relates to KM12 colon.

Here are results for eight compounds from PubChem BioAssay (NCI).

This is part of a sample that, as a whole, favours compounds with a hit. Of some 83,000 tested, about 20% had one in any assay.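 Values shown are percent growth following 48 h exposure of cells in 96-well plates to a single concentration of compound; below 10 was considered active.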 A number with no mark means an inactive call. The source made the active and inactive calls.

On to `COc1ccc(-c2cc(Cc3cccs3)c(=O)n(Cn3ccc4ccccc43)n2)cc1`, for which the growth is 88% in assay [1]; 99.2% in assay [2]; 99.9% in assay [3]; 111% in assay [4]; 106% in assay [5]; 124% in assay [6]. Further, the growth was 111% in [7]; 112% in assay [8]; 107% in assay [9]; 109% in assay [10]; 116% in [11]; 90.8% in assay [12]. For the same compound, the growth in [13] is 114%; in assay [14] it was 95.2%; in assay [15], 106%; in assay [16], 107%; in assay [17], 110%.
On to `NNC(=O)C1CC2c3ccccc3C1c1ccccc12` (stereo unspecified), for which the growth in [1] was 90.1%; in assay [2], 102%; in [3], 99.4%; in [4] it was 106%; in assay [5], 112%; in [6], 110%. Further, the growth was 102% in [7]; 102% in assay [8]; 103% in [9]; 112% in assay [10]; 102% in assay [11]; 106% in [12]. Also, the growth is 108% in [13]; 101% in assay [14]; 108% in assay [15]; 101% in assay [16]; 115% in assay [17].
With `CN1CCN(CC(=O)Nc2nc3c(s2)Nc2cc(Cl)c(Cl)cc2NC3=O)CC1`, the growth in assay [1] is 108%; in assay [2], 99.3%; in assay [3], 113%; in [4], 116%; in assay [5], 99%; in assay [6], 110%. Also, the growth was 115% in [7]; 107% in assay [8]; 109% in assay [9]; 98.1% in assay [10]; 100% in [11]; 107% in [12]. Further, the growth in assay [13] was 112%; in assay [14], 104%; in assay [15] it was 100%; in assay [16], 110%; in assay [17], 102%.
For the compound `COc1cc(C2NC(c3ccc(Cl)cc3)C(C)/C(=N/NC(N)=S)C2C)cc(OC)c1OC` (stereo unspecified), the growth in [1] was 74.2%; in assay [2], 87.3%; in assay [3] it was 98%; in assay [4], 87%; in assay [5], 101%; in [6], 89.7%. Further, the growth was 98.6% in assay [7]; 98.1% in [8]; 94.1% in [9]; 82.7% in assay [10]; 111% in assay [11]; 107% in assay [12]. The growth in assay [13] was 106%; in [14], 90.3%; in assay [15], 73.1%; in [16], 126%; in [17] it was 88.6%.
Consider `CCN1C[C@@H](C)n2c(c(O)c3c(=O)n(Cc4ccc(F)c(Cl)c4)nc(C(=O)NC)c32)C1=O`, for which the growth in assay [1] is 19.4%; in assay [2] it was 22%; in [3], 88.6%; in assay [4] it was 80.2%; in assay [5], 43.5%; in assay [6] it was 28.7%. The growth in assay [7] is 38.1%; in [8], 16.7%; in assay [9] it was 15.3%; in assay [10], 27%; in assay [11], 9.6% (active); in [12], 27.4%. In addition, the growth in assay [13] is 21.1%; in assay [14], 53.6%; in assay [15], 16.3%; in assay [16], 14.7%; in assay [17], 21%.
Take `CCCCCCCCCCSc1ncnc2nc[nH]c12`: the growth in [1] was 51.4%; in assay [2] it was 67.5%; in [3], 101%; in assay [4] it was 61.3%; in assay [5], 85%; in assay [6], 75.1%. In addition, the growth in [7] was 71.1%; in assay [8], 91.4%; in [9] it was 54.5%; in assay [10] it was 47.9%; in assay [11] it was 75.8%; in assay [12], 76.6%. Besides, the growth was 86.5% in [13]; 75.9% in assay [14]; 48.8% in assay [15]; 78.1% in assay [16]; 85.1% in assay [17].
For `Nc1nc(N)c([N+](=O)[O-])c(=O)[nH]1`, the growth was 97.4% in assay [1]; 106% in assay [2]; 100% in assay [3]; 114% in [4]; 100% in assay [5]; 110% in assay [6]. For the same compound, the growth in [7] is 108%; in [8] it was 100%; in assay [9], 101%; in [10] it was 92.2%; in assay [11] it was 114%; in [12] it was 104%. Also, the growth in assay [13] was 97.4%; in [14] it was 88.6%; in assay [15], 110%; in assay [16], 103%; in assay [17] it was 111%.
Regarding `C/C(=C\CCc1ccsc1)CC/C=C(\C)CCCN1CCC(CO)CC1`, the growth in assay [1] was -31.1% (active); in assay [2] it was 62.8%; in [3], 63.9%; in assay [4], 40.8%; in [5], 55.5%; in assay [6], 56.1%. Also, the growth in assay [7] is 48.6%; in assay [8], 28.3%; in [9] it was 51%; in [10], 27.1%; in [11] it was 36.2%; in [12] it was 13%. For the same compound, the growth was -29.8% (active) in assay [13]; 16% in [14]; -2.6% (active) in [15]; -14.9% (active) in [16]; 5.04% (active) in assay [17].
